# Read-outs that look alike come from different tables or passages of the source.
# Assays:
# Set-up in all cases: species or system human, MV4-11 + K-562 + COLO205 + SK-N-BE2 + OVCAR-8
# [1] = system: DDR1; settings: read-out: apparent Kd, compound concentrations: 100 nM and 1000 nM (sheet 'Samples'), n = 1
# [2] = system: MAPK11; settings: read-out: apparent Kd; compound concentrations: 100 nM and 1000 nM (sheet 'Samples'), CATDS: 0.201173372459408; n = 1
# [3] = system: MAPK14; settings: read-out: apparent Kd; compound concentrations: 100 nM and 1000 nM (sheet 'Samples'), CATDS: 0.39757840601660499; n = 1
# [4] = system: MAPKAPK2; settings: read-out: apparent Kd; compound concentrations: 100 nM and 1000 nM (sheet 'Samples'), CATDS: 0.28488469813325601; n = 1
# [5] = system: T1, DJA1; settings: read-out: apparent Kd, n = 1
# T1 construct: gene DNAJA1
# [6] = system: NNT; settings: read-out: apparent Kd; compound concentrations: 100 nM and 1000 nM (sheet 'Samples'), CATDS: 0.29413941723105502; n = 1
# [7] = system: PDXK; settings: read-out: apparent Kd, compound concentrations: 100 nM and 1000 nM (sheet 'Samples'), n = 1
# [8] = system: TGFBR1; settings: read-out: apparent Kd; compound concentrations:100 nM and 1000 nM (sheet 'Samples'); n = 1
# [9] = system: DDR2; settings: read-out: apparent Kd; compound concentrations: 100 nM and 1000 nM (sheet 'Samples'), CATDS: 0.27583033516959499; n = 1
# [10] = system: PIP4K2C; settings: read-out: apparent Kd; compound concentrations: 100 nM and 1000 nM (sheet 'Samples'), CATDS: 0.290600345689909; n = 1
# [11] = system: RIPK2; settings: read-out: apparent Kd; compound concentrations: 100 nM and 1000 nM (sheet 'Samples'), CATDS: 0.517215300479827; n = 1
# [12] = system: RET; settings: read-out: apparent Kd; compound concentrations: 100 nM and 1000 nM (sheet 'Samples'), CATDS: 0.66241044961877704; n = 1
# [13] = system: EGFR; settings: read-out: apparent Kd; compound concentrations: 100 nM and 1000 nM (sheet 'Samples'), CATDS: 1; n = 1
# [14] = system: GSK3A; settings: read-out: apparent Kd, compound concentrations: 100 nM and 1000 nM (sheet 'Samples'), n = 1
# [15] = system: GSK3B; settings: read-out: apparent Kd, compound concentrations: 100 nM and 1000 nM (sheet 'Samples'), n = 1
# [16] = system: ILK; settings: read-out: apparent Kd; compound concentrations: 100 nM and 1000 nM (sheet 'Samples'), CATDS: 0.13612875725697299; n = 1
# [17] = system: NQO2; settings: read-out: apparent Kd; compound concentrations: 100 nM and 1000 nM (sheet 'Samples'), CATDS: 0.173411525016403; n = 1
# [18] = system: PIK3CB; settings: read-out: apparent Kd; compound concentrations: 100 nM and 1000 nM (sheet 'Samples'), CATDS: 0.79841434313068305; n = 1
# [19] = system: DYNC1LI1; settings: read-out: apparent Kd, compound concentrations: 100 nM and 1000 nM (sheet 'Samples'), n = 1
# [20] = system: MYLK3; settings: read-out: apparent Kd; compound concentrations: 100 nM and 1000 nM (sheet 'Samples'), CATDS: 9.6792260241437694E-2; n = 1
# [21] = system: PIK3CD; settings: read-out: apparent Kd; compound concentrations: 100 nM and 1000 nM (sheet 'Samples'), CATDS: 0.44284718560289399; n = 1
# [22] = system: PRKCD; settings: read-out: apparent Kd; compound concentrations: 100 nM and 1000 nM (sheet 'Samples'), CATDS: 9.5557824797396607E-2; n = 1
# [23] = system: PRKCQ; settings: read-out: apparent Kd; compound concentrations: 100 nM and 1000 nM (sheet 'Samples'), CATDS: 0.104256233520078; n = 1
# [24] = system: DHCR24; settings: read-out: apparent Kd; compound concentrations:100 nM and 1000 nM (sheet 'Samples'); n = 1
# [25] = system: MCM5; settings: read-out: apparent Kd; compound concentrations:100 nM and 1000 nM (sheet 'Samples'); n = 1
# [26] = system: DYRK1A; settings: read-out: apparent Kd; compound concentrations:100 nM and 1000 nM (sheet 'Samples'); n = 1
# [27] = system: PRKD1; settings: read-out: apparent Kd; compound concentrations:100 nM and 1000 nM (sheet 'Samples'); n = 1
# [28] = system: IRAK4; settings: read-out: apparent Kd; compound concentrations: 100 nM and 1000 nM (sheet 'Samples'), CATDS: 6.7100435979899897E-2; n = 1
# [29] = system: MAP2K1; settings: read-out: apparent Kd; compound concentrations: 100 nM and 1000 nM (sheet 'Samples'), CATDS: 6.4942175038997504E-2; n = 1
# [30] = system: MAP3K2; settings: read-out: apparent Kd; compound concentrations: 100 nM and 1000 nM (sheet 'Samples'), CATDS: 7.9900498504471701E-2; n = 1
# [31] = system: STK3; settings: read-out: apparent Kd; compound concentrations: 100 nM and 1000 nM (sheet 'Samples'), CATDS: 7.3483496844903004E-2; n = 1
# [32] = system: STK4; settings: read-out: apparent Kd; compound concentrations: 100 nM and 1000 nM (sheet 'Samples'), CATDS: 6.4981472702296803E-2; n = 1
# [33] = system: TAOK1; settings: read-out: apparent Kd; compound concentrations: 100 nM and 1000 nM (sheet 'Samples'), CATDS: 0.10465573180823801; n = 1
# [34] = system: TAOK3; settings: read-out: apparent Kd; compound concentrations: 100 nM and 1000 nM (sheet 'Samples'), CATDS: 8.7598902274653806E-2; n = 1
# [35] = system: TNK2; settings: read-out: apparent Kd; compound concentrations: 100 nM and 1000 nM (sheet 'Samples'), CATDS: 8.6765119114313102E-2; n = 1
# [36] = system: TUBB6; settings: read-out: apparent Kd; compound concentrations: 100 nM and 1000 nM (sheet 'Samples'), CATDS: 7.2898721054062393E-2; n = 1
# [37] = system: WEE1; settings: read-out: apparent Kd; compound concentrations: 100 nM and 1000 nM (sheet 'Samples'), CATDS: 6.8522632580167595E-2; n = 1
structure (smiles),measurement,setting,value
Cc1ccc(NC(=O)c2ccnc(N3CCCC3)c2)cc1-c1ccc(C(=O)NCC2CC2)cc1 [GW769076X],potency estimated from few doses,[1]; CATDS: 0.199850350995284,570 nM
same,potency estimated from few doses,[2],559 nM
same,potency estimated from few doses,[3],140 nM
same,potency estimated from few doses,[4],250 nM
CC(C)c1[nH]nc2c1N=C(c1ccccc1Cl)c1cc([N+](=O)[O-])ccc1N2 [RO0274710-000],potency estimated from few doses,"[5]; compound concentrations: 100 nM and 1000 nM (sheet 'Samples'), CATDS: 0.40583373860109201",864 nM
same,potency estimated from few doses,[6],1640 nM
same,potency estimated from few doses,[7]; CATDS: 0.31885839544215799,1370 nM
Clc1ccc(-c2cc(-c3c[nH]nc3-c3ccccn3)ccn2)cc1 [GW681251X],potency estimated from few doses,[5]; compound concentrations:100 nM and 1000 nM (sheet 'Samples'),843 nM
same,potency estimated from few doses,[8],856 nM
CNC(=O)c1cncc(/C=C/c2c(C)cccc2C)c1 [GW445012X],potency estimated from few doses,[9],2060 nM
same,potency estimated from few doses,[10],1800 nM
same,potency estimated from few doses,[11],587 nM
Nc1ncnc2occ(-c3ccc(NC(=O)Nc4cc(C(F)(F)F)cc(C(F)(F)F)c4)cc3)c12 [GW795486X],potency estimated from few doses,[1]; CATDS: 0.40154805135944899,1020 nM
same,potency estimated from few doses,[12],350 nM
Fc1cccc(COc2ccc(Nc3ncnc4sc(-c5ccco5)cc34)cc2Cl)c1 [GSK969786A],potency estimated from few doses,[13],815 nM
Cn1cc(C2=C(c3cn(C)c4ncccc34)C(=O)NC2=O)c2ccccc21 [RO0271528-000],potency estimated from few doses,"[5]; compound concentrations: 100 nM and 1000 nM (sheet 'Samples'), CATDS: 0.169109962216623",1330 nM
same,potency estimated from few doses,[14]; CATDS: 0.18190367371529301,1150 nM
same,potency estimated from few doses,[15]; CATDS: 0.17248189014097001,1280 nM
same,potency estimated from few doses,[16],2170 nM
same,potency estimated from few doses,[17],1260 nM
same,potency estimated from few doses,[7]; CATDS: 0.17608898897019801,1230 nM
Cc1c(Cn2c3ccccc3n3c(=O)cc(N4CCOCC4)nc23)cccc1C(F)(F)F [GSK2306394A],potency estimated from few doses,"[5]; compound concentrations: 100 nM and 1000 nM (sheet 'Samples'), CATDS: 0.30097601497631998",653 nM
same,potency estimated from few doses,[7]; CATDS: 0.22598902737403401,1920 nM
same,potency estimated from few doses,[18],66.7 nM
Cn1cc(C2=C(c3cn(C)c4ccc(N)cc34)C(=O)NC2=O)c2ccccc21 [RO0317365-000],potency estimated from few doses,"[5]; compound concentrations: 100 nM and 1000 nM (sheet 'Samples'), CATDS: 0.11913722870337901",1120 nM
same,potency estimated from few doses,[19]; CATDS: 9.8378875134037994E-2,1880 nM
same,potency estimated from few doses,[14]; CATDS: 0.15388620061227101,637 nM
same,potency estimated from few doses,[15]; CATDS: 0.158803622599584,598 nM
same,potency estimated from few doses,[20],1970 nM
same,potency estimated from few doses,[21],113 nM
same,potency estimated from few doses,[22],2060 nM
same,potency estimated from few doses,[23],1580 nM
O=C1NC(=O)C(N2CCc3ccccc32)=C1c1cccc(Cl)c1 [SB-408010],potency estimated from few doses,[24],1900 nM
same,potency estimated from few doses,[25],1580 nM
O=c1[nH]cc(-c2ccc(N3CCOCC3)cc2)c2sc(-c3cn[nH]c3)cc12 [GSK2276055A],potency estimated from few doses,[26],810 nM
same,potency estimated from few doses,[27],936 nM
COc1ccc2c(c1)C(c1ccccc1Cl)=Nc1c(n[nH]c1C)N2 [RO0281498-000],potency estimated from few doses,[19]; CATDS: 8.5515201932316404E-2,1210 nM
same,potency estimated from few doses,[14]; CATDS: 8.5763522680639803E-2,1210 nM
same,potency estimated from few doses,[15]; CATDS: 7.6779937662019099E-2,1500 nM
same,potency estimated from few doses,[28],2010 nM
same,potency estimated from few doses,[29],2180 nM
same,potency estimated from few doses,[30],1380 nM
same,potency estimated from few doses,[31],1640 nM
same,potency estimated from few doses,[32],2180 nM
same,potency estimated from few doses,[33],858 nM
same,potency estimated from few doses,[34],1160 nM
same,potency estimated from few doses,[35],1180 nM
same,potency estimated from few doses,[36],1670 nM
same,potency estimated from few doses,[37],1920 nM

# Reference: paper PMC11062922 (Nature Chemical Biology, 2023)
